Measurements as given in the supplement of paper PMC11732987, “Enantioselective OTUD7B fragment discovery through chemoproteomics screening and high-throughput optimisation” (Communications Chemistry, 2025).

Assays:
Experiment in all cases: log2 ratio of Biotin-Ahx-Ub-VS probe labelling (fragment/DMSO); higher = less target engagement (more negative = stronger competition), active = hit call of the paper (q ≤ 0.05, log2 ratio ≤ -1)
Conditions in all cases: compound concentration: 200 uM; treatment time: 3 h
[1] = biological target: T1, USP42 (UniProt Q9H9J4)
T1 sequence (whole entry): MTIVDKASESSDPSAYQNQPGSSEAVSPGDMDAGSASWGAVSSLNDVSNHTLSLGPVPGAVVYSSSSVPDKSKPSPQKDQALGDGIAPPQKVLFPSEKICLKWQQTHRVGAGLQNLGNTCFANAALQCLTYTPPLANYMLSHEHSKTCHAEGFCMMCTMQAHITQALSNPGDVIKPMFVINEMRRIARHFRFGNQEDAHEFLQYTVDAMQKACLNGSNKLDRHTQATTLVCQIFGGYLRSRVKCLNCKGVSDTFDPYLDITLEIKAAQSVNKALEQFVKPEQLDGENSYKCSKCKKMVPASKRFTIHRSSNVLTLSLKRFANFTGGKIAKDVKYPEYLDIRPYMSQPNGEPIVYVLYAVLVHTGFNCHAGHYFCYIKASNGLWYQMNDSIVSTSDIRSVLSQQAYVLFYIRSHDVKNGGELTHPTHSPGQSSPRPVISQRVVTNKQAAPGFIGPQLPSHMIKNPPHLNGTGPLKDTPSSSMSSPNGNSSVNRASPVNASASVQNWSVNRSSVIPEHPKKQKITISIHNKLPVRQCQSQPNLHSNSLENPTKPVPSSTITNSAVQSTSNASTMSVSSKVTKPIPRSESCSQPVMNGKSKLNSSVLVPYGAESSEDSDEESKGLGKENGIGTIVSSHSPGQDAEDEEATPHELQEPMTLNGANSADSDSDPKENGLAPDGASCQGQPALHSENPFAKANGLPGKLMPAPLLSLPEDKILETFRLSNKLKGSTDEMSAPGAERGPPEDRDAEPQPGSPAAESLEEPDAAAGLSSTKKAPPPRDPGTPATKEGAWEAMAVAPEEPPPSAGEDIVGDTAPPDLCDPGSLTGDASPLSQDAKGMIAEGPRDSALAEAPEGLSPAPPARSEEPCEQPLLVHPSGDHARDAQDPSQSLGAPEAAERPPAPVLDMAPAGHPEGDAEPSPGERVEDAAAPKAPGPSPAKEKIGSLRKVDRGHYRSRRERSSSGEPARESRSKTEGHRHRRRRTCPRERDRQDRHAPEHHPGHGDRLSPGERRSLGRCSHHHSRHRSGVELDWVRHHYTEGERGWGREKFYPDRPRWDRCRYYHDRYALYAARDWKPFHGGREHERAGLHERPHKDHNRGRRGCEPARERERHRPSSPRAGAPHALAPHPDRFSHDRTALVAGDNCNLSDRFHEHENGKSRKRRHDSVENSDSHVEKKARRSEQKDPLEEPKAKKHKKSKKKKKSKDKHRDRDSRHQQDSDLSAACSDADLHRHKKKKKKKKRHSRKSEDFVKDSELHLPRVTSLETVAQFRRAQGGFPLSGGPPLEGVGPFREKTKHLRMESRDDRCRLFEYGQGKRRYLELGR
Outline: (§1)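 Triplicate samples of HEK293T lysate, 495 µg each, received fragment at 200 µM or vehicle for 3 h, followed by Biotin-Ahx-Ub-VS (0.5 µM final) for 1 h. After NeutrAvidin enrichment of labelled DUBs and LysC/trypsin digestion, peptides were run by diaPASEF LC-MS/MS. The values are average log2 fragment/vehicle ratios from global-median-normalised Spectronaut label-free quantities, tested by unpaired t-test on proteins having ≥2 unique peptides.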

[2] = biological target: USP46 (UniProt P62068)
Outline: as §1

[3] = biological target: T2, USP47 (UniProt Q96K76)
T2 sequence (whole entry): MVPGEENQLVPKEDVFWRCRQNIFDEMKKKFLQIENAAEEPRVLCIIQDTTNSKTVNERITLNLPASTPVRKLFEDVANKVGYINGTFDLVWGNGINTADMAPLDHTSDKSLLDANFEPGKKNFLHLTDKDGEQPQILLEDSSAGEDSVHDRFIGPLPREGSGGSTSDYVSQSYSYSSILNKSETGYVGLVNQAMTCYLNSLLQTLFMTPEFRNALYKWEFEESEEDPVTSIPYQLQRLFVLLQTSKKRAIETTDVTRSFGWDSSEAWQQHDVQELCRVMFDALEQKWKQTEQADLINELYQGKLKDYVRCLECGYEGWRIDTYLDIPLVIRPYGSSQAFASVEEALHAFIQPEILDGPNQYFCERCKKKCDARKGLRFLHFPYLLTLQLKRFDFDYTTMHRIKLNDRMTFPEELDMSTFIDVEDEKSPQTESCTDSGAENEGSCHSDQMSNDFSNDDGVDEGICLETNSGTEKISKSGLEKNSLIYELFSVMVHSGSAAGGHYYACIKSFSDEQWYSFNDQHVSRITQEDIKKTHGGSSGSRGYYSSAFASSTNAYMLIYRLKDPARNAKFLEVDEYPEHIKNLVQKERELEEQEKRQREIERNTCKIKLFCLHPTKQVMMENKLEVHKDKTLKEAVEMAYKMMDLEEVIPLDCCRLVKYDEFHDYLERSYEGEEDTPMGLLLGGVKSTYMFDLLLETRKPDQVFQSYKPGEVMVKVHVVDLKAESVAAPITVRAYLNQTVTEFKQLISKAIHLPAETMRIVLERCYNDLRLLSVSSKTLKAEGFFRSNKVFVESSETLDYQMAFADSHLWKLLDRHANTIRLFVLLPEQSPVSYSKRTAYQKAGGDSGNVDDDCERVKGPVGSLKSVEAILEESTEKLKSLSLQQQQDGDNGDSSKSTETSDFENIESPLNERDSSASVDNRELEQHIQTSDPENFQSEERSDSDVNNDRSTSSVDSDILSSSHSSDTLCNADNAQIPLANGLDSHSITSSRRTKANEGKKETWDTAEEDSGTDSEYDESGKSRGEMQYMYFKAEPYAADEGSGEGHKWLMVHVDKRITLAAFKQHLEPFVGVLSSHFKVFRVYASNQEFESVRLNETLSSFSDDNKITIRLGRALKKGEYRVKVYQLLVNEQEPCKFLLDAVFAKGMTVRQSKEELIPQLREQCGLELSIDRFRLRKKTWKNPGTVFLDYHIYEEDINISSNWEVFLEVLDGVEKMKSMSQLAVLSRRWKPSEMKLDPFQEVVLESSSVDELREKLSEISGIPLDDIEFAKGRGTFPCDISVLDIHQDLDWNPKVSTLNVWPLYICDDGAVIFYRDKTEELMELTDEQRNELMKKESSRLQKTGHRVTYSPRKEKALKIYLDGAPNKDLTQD
Outline: as §1

[4] = biological target: T3, USP48 (UniProt Q86UV5)
T3 sequence (whole entry): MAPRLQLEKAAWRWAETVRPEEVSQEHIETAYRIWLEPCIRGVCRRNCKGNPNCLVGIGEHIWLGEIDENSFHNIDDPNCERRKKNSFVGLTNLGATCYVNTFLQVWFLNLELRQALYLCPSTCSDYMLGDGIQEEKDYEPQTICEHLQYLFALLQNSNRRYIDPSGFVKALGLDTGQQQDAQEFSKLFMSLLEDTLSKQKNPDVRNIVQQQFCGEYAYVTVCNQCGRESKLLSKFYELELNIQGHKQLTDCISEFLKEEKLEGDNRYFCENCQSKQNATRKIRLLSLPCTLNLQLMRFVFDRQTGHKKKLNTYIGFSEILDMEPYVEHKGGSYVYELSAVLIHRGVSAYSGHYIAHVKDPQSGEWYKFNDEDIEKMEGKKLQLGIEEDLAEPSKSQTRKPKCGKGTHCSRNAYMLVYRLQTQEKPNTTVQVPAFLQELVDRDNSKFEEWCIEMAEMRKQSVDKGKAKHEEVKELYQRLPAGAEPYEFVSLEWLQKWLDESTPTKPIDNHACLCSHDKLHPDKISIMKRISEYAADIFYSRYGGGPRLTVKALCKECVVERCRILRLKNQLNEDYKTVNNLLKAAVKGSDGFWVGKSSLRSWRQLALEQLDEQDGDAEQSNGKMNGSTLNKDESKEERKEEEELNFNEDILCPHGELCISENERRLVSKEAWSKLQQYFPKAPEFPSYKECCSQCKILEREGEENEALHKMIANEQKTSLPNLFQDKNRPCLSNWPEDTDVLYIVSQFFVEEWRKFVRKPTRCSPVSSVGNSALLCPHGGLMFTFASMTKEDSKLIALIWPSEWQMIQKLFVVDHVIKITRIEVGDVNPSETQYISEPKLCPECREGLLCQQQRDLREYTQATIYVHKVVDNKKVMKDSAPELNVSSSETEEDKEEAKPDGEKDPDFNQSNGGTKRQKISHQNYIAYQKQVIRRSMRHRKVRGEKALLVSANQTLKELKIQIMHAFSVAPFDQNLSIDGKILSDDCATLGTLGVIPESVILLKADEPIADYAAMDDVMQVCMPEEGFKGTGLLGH
Outline: as §1

[5] = biological target: T4, USP5 (UniProt P45974)
T4 sequence (whole entry): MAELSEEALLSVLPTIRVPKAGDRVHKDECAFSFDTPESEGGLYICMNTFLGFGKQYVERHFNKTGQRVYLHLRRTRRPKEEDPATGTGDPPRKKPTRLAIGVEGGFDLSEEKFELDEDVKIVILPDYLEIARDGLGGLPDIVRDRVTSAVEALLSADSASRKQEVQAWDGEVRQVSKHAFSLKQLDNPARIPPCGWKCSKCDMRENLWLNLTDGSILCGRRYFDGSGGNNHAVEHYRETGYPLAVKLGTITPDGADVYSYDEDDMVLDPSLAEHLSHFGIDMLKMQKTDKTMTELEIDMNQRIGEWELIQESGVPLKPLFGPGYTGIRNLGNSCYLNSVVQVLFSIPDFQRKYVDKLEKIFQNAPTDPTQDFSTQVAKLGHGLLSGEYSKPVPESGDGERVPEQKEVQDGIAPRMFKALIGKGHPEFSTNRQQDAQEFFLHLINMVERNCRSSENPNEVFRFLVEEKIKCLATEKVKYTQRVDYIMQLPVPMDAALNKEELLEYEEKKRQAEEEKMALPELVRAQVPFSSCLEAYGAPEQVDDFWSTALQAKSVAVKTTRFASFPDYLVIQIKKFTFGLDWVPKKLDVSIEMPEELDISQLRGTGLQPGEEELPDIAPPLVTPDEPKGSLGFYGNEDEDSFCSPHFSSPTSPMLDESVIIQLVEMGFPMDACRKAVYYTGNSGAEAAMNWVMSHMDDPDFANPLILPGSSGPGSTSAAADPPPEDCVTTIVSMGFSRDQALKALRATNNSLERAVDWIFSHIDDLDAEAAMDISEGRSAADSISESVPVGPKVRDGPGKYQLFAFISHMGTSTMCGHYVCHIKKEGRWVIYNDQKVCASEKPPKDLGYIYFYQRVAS
Outline: as §1

[6] = biological target: USP54 (UniProt Q70EL1)
Outline: as §1

[7] = biological target: USP7 (UniProt Q93009)
Outline: as §1

[8] = biological target: T5, USP8 (UniProt P40818)
T5 sequence (whole entry): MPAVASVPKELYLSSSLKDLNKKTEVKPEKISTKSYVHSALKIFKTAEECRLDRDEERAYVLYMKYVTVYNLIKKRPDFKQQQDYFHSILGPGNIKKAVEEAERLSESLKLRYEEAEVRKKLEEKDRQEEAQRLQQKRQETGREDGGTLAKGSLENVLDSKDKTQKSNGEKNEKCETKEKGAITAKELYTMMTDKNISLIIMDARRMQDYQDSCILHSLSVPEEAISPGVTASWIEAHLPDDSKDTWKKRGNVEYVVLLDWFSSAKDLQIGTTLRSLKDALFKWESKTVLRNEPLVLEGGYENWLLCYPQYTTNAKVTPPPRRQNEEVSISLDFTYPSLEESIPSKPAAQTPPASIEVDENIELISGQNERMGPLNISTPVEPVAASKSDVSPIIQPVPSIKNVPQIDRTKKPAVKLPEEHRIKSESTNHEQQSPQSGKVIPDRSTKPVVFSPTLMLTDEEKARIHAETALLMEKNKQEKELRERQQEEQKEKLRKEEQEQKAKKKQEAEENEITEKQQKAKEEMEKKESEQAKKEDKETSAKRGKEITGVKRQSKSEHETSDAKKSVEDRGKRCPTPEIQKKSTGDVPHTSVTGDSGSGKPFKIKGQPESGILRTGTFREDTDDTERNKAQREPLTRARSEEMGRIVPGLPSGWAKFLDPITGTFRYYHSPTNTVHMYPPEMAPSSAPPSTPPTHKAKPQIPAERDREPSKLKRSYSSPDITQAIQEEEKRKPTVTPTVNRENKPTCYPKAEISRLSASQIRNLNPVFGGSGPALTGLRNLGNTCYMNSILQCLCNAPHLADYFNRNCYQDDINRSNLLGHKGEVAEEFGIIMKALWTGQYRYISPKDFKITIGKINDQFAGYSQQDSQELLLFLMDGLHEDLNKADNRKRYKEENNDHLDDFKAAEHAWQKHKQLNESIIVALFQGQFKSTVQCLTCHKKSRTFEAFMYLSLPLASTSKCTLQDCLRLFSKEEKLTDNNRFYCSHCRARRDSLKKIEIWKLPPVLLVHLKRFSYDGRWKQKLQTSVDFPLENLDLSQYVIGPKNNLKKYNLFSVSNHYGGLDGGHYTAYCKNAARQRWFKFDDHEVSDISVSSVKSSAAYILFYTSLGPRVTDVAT
Outline: as §1

[9] = biological target: USP9X (UniProt Q93008)
Outline: as §1

[10] = biological target: UniProt O00487
Outline: as §1

Measured: log2 ratio of Biotin-Ahx-Ub-VS probe labelling

Sequence of USP9X (Q93008 whole entry): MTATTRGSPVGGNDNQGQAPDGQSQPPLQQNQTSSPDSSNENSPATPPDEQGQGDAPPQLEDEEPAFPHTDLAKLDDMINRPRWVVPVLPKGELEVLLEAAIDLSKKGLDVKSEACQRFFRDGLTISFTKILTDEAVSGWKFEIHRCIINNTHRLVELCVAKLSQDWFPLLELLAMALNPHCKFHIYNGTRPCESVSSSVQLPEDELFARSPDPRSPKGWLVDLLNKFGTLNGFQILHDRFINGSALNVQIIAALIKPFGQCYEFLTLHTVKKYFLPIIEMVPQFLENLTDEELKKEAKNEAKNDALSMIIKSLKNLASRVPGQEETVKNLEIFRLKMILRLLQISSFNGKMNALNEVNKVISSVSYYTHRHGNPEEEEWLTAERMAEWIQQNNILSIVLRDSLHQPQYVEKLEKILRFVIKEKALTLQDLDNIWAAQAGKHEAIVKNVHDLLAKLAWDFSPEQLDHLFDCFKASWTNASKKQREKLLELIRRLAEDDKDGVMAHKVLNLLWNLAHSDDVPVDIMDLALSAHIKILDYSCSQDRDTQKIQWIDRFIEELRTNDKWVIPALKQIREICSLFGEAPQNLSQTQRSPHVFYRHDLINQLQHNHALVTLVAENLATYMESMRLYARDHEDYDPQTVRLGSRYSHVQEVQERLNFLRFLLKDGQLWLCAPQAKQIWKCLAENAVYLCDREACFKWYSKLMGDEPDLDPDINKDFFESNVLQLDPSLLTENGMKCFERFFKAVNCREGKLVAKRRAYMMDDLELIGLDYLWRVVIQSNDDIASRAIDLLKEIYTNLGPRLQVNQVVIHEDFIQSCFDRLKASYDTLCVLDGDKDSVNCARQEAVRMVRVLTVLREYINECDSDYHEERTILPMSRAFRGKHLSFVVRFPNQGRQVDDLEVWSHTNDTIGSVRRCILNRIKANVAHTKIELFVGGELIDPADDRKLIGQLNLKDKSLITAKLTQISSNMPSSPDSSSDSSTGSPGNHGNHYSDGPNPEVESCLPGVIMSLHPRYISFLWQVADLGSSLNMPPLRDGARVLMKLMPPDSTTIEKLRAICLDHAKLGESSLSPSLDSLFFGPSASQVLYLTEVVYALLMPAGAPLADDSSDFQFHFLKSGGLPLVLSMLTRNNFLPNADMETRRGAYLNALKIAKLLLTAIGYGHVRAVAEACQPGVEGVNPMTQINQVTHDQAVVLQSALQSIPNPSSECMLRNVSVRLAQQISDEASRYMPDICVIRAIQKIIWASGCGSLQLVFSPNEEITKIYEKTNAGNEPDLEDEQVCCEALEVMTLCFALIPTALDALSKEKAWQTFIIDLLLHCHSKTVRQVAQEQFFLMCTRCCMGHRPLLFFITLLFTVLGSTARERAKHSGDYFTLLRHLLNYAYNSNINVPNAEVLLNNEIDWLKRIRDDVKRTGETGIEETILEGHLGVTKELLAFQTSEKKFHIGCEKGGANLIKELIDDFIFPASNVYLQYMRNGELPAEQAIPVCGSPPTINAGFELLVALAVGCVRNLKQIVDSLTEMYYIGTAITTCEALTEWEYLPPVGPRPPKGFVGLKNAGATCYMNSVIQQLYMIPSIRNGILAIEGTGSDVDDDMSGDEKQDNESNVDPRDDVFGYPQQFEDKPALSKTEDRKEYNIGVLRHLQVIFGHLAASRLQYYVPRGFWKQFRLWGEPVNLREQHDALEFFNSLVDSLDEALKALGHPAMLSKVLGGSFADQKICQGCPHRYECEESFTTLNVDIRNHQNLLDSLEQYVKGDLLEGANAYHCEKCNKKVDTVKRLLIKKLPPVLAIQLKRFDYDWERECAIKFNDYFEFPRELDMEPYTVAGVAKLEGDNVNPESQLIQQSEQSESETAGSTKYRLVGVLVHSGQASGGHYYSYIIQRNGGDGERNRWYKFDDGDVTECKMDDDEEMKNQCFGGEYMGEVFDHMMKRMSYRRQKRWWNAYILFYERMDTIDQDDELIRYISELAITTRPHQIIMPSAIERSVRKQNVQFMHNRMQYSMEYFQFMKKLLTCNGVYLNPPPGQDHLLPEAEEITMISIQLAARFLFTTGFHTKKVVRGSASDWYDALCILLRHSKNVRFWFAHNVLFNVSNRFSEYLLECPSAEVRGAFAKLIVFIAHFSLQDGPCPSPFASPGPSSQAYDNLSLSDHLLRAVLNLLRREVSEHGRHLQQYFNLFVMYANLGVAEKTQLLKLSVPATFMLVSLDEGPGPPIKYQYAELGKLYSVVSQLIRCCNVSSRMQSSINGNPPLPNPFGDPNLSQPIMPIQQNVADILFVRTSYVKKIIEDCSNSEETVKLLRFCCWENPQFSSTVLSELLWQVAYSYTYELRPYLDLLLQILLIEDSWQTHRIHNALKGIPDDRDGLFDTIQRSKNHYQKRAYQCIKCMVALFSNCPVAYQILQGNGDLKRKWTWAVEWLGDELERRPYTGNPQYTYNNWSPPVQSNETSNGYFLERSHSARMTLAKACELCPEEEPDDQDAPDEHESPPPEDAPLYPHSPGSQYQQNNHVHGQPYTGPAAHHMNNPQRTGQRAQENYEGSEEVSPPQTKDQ
Sequence of USP46 (P62068 whole entry): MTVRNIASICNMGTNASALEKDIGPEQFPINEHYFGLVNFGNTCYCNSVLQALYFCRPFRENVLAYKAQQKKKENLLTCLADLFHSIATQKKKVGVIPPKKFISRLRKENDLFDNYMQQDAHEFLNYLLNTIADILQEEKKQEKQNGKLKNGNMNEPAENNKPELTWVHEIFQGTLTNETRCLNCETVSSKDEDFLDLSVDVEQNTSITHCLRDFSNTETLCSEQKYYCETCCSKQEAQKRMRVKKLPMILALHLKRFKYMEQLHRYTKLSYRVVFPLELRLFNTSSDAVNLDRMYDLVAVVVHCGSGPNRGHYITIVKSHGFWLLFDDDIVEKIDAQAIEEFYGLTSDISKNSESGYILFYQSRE
Sequence of USP7 (Q93009 whole entry, looked up): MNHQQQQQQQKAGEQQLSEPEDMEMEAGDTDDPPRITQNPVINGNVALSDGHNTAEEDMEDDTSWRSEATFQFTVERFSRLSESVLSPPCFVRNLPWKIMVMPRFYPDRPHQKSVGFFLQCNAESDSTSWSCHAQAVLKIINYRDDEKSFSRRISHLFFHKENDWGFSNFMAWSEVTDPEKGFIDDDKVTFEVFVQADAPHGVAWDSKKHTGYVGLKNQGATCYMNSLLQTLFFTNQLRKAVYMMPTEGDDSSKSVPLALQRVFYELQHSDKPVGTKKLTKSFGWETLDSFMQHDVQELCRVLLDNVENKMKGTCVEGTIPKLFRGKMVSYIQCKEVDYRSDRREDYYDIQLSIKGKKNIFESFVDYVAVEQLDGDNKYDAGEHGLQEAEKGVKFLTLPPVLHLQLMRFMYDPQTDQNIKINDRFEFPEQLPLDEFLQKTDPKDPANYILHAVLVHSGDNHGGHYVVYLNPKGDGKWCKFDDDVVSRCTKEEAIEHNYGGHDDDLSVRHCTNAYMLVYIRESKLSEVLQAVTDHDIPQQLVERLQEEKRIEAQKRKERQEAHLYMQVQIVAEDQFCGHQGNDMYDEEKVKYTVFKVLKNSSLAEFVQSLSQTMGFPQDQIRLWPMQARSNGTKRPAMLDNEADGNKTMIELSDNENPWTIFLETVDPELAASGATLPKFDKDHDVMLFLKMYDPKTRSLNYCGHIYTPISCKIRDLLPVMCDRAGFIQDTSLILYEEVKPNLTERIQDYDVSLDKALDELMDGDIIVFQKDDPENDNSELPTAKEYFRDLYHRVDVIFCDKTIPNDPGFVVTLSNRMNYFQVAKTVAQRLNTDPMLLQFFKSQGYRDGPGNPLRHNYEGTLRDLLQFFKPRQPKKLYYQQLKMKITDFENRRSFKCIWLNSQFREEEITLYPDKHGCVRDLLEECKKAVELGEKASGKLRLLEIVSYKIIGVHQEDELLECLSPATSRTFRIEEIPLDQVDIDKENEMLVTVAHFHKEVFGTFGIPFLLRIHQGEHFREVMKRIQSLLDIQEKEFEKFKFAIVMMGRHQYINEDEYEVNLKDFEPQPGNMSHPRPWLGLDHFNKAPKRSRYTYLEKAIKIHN
Sequence of UniProt O00487 (O00487 whole entry): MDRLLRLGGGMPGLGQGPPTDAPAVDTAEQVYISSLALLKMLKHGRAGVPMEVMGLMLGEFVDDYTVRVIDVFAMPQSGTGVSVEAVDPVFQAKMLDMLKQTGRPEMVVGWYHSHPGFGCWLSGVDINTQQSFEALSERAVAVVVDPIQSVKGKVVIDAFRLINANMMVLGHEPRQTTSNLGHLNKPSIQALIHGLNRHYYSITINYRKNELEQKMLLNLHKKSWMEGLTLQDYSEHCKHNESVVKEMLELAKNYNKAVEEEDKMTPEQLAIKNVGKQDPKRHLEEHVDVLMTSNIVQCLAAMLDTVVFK

Cl.O=C(CCl)N1CCCC(c2ncc[nH]2)C1 (stereo not given)
inactive: [1] -0.153 | [2] 0.183 | [3] -0.357 | [4] -0.331 | [5] 0.191 | [6] 0.506 | [7] -0.273 | [8] -0.0352 | [9] -0.121 | [10] -0.0974
